108 sequences from PubChem BioAssay AID1347426 (Functional Genomics Laboratory (NCATS/FGL), 2020) can be followed below.

In all, about 31,000 sequences went through this assay and about 1,400 (4.5%) were called active. The full list was thinned out, with actives kept by preference. Values without a mark were called inactive.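 Rule for the calls: active = median seed-adjusted z-score above 1 or below -1; inactive = the rest.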

This assay in a line: Novel Modifiers of Survival Motor Neuron (SMN) Protein: Gene Identification via Genome-wide siRNA Screen.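 Note: luminescence tracks full-length SMN protein made from the SMN2 reporter.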 Particulars: HEK293T SMN2-luciferase reporter, siRNA knockdown, 72 h; actives lie on both sides. A digest of the protocol: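 Steps: spot 1 pmol siRNA, add Lipofectamine RNAiMax in serum-free DMEM, seed HEK293T SMN2–luciferase reporter cells; incubate 72 h at 37 °C; add ONE-Glo; normalize luminescence to control siRNA, log10, MAD. Candidates: |MAD| > 1.0.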
As to GUUUCUGAUUUAAUAGACATT against ZNF781, the median seed-adjusted z-score was 0.0307.

On to UGAGCACAAUCAAGUCUAATT against BRD4, for which the median seed-adjusted z-score is 1.13 (active).

In the case of CAUCACCGCUGGGUCCAAATT against FABP1, the median seed-adjusted z-score is -0.302.

Turning to ACCUAGAAGUGAACUGUGATT against GP1BA, the median seed-adjusted z-score is 0.0803.

As for GCAUUGGUAAAAUUGCUAATT against AVIL, the median seed-adjusted z-score was -0.127.

As for GGACCAAGAUGAUCAGAAATT against SAFB, the median seed-adjusted z-score is -0.954.

With GCUCUUGGAUUAAAAGGUATT against STAR, the median seed-adjusted z-score is 0.478.

Regarding CUUUAACUGGGAUCACUGUTT against FOLR3, the median seed-adjusted z-score was 0.

On to CGGAAGGUAGUAAACCUUUTT against AMY1A, for which the median seed-adjusted z-score was 0.272.

As to AAUUCUACGAGUCCAAGUATT against GPS1, the median seed-adjusted z-score was 0.205.

Consider GCCGAAUCCUGAAGAGACATT against QTRTD1, for which the median seed-adjusted z-score is 0.377.

Consider GCUUUACAUGGUUUUCGAATT against CASK, for which the median seed-adjusted z-score is -0.422.

Take CGAGUUACUUUUCAGCUAATT against MYH4: the median seed-adjusted z-score was -1.8 (active).

On to GGAUAUAGCUGGUGACCCATT against PCDH7, for which the median seed-adjusted z-score was 0.192.

GCUCGAUUAACAAAAUAUATT against SLC30A5: the median seed-adjusted z-score is 0.401.

For CCCUAGAGUAUUACACGGATT against DGKD, the median seed-adjusted z-score is 0.35.

With GUUCAUCUCUUGUAAGGAUTT against CABP5, the median seed-adjusted z-score is 0.372.

GGAAGAAUUUCAGUCAGAATT against ZNF436: the median seed-adjusted z-score was 0.00767.

Take GACUUAACCAAGAGACGUATT against THOC2: the median seed-adjusted z-score is -1.22 (active).

Regarding GAGACCCUCUGGUUAUAGATT against FKBP11, the median seed-adjusted z-score is -0.085.

With CAACUGAUGAGUAUCUAGATT against MRCL3, the median seed-adjusted z-score was -0.00909.

Regarding ACACCCGCGUGUCUGAUUATT against PPAP2C, the median seed-adjusted z-score is -1.12 (active).

For CCAACCUUCUGAAUACGUUTT against GPR126, the median seed-adjusted z-score is -0.243.

For GGGUCAUACGAAUACCGAUTT against VIPR2, the median seed-adjusted z-score is 0.706.

UGGUCGUUAUGGUCCUAUATT against FUSIP1: the median seed-adjusted z-score was 0.865.

With GAAAGACAGAUCAAGAUUUTT against HOXB7, the median seed-adjusted z-score was -0.153.

For the sequence ACACCUGCCUGGUAGAGAATT against FGFR4, the median seed-adjusted z-score is 0.0825.

As for GAACUUGACCAUUAUAUCATT against PHKA2, the median seed-adjusted z-score was 0.304.

In the case of CGCACACGUAGAGACCUUATT against PNN, the median seed-adjusted z-score is 1.29 (active).

In the case of CCUGAACACACCUUACAUATT against RNASE8, the median seed-adjusted z-score is 0.00771.

As to CCAUUGAUGCAACAGGUAATT against USO1, the median seed-adjusted z-score was 0.21.

On to CACUAAACGAGGAUUCCUATT against YWHAH, for which the median seed-adjusted z-score is -0.125.

Consider GGGCAUGUUUCGUACCGUUTT against MYH10, for which the median seed-adjusted z-score is 0.0877.

CGUCCAUGUUUAUCUACAATT against ENTPD2: the median seed-adjusted z-score is 0.0319.

Regarding CAGUGCACAGUGAAACCAATT against ADAM11, the median seed-adjusted z-score was 0.102.

Consider CACUGACACUUACAAUGAATT against UGT3A1, for which the median seed-adjusted z-score was 0.864.

As to CCUACUUCGGAGUCUAUGATT against SLC25A4, the median seed-adjusted z-score was -0.379.

For the sequence CUGAGACCCUGUUGACUGATT against PGS1, the median seed-adjusted z-score is 1.36 (active).

For CACCCAACACCAAACUGUATT against HSPB6, the median seed-adjusted z-score is 0.394.

In the case of GCUCCUCAAAGGAUAUGAATT against CAB39L, the median seed-adjusted z-score is 0.

CGAGAAAGAAUUCCACUUUTT against HOXC5: the median seed-adjusted z-score is 0.507.

With GGCUCUUAAUAUUCGAAUATT against GPR22, the median seed-adjusted z-score is 0.705.

With CGGCCUUGAUAAACUGAAATT against SNAPC3, the median seed-adjusted z-score is -1.72 (active).

For the sequence GGAAAGAUCUUCAAUCAUATT against ZNF597, the median seed-adjusted z-score was 0.366.

Turning to GGAUCAAUACUCCAACAAATT against ZNF281, the median seed-adjusted z-score was 1.19 (active).

Consider GCAUCCGGAUUCUUGAUGATT against PGK2, for which the median seed-adjusted z-score is -0.127.

For GGAGGAUCAAUUUAUCAGATT against VDAC2, the median seed-adjusted z-score is 0.648.

Consider GGGACCAAAAUCAAUGAAATT against PCBP3, for which the median seed-adjusted z-score is -0.0373.

Take GCCCAGAGACUAUUCAGUATT against SF3A3: the median seed-adjusted z-score is -2.1 (active).

As for GGAUUAACAUAUGAUGACATT against ADAM18, the median seed-adjusted z-score was -0.913.

Take GGCUUCUACUGGUGUCUGATT against PIGR: the median seed-adjusted z-score was -0.35.

Regarding GAUUAUUGAGCAUAAGAUUTT against ZNF277, the median seed-adjusted z-score is -0.0374.

For GGGUCUUCGUCAUGCUCUATT against GPR142, the median seed-adjusted z-score was -0.0636.

As to AAUUCGAUAUGUUCAGCAATT against GPX4, the median seed-adjusted z-score is -1.18 (active).

For GCUUAUAUGGUGUACAUUUTT against ELOVL6, the median seed-adjusted z-score was 0.742.

Consider CCUUCAUUGAGGACCUGAATT against PTP4A3, for which the median seed-adjusted z-score is 0.354.

For GCCCAGGAAAGAUAAGGCATT against PTH1R, the median seed-adjusted z-score is -0.521.

Turning to CCACGAACAAUAAUCCCAATT against KCNA3, the median seed-adjusted z-score is 0.213.

Regarding GAUUCAUGCAUUGAUCACATT against UBE2Z, the median seed-adjusted z-score is 0.0572.

For GCAGAGCAAUGGGAGAGAATT against EPHB4, the median seed-adjusted z-score is -0.143.

With AGGAUAUUGUGAUUCAGCATT against POLR2G, the median seed-adjusted z-score was -4.19 (active).

As for GUCUCGCUGUGAUAGAUCATT against ELN, the median seed-adjusted z-score was -0.149.

In the case of CCACCUGUACAGCACGGUATT against TGFB1I1, the median seed-adjusted z-score was 0.887.

On to GGAUCUACUCGGCACUCUATT against ZBTB20, for which the median seed-adjusted z-score was -0.521.

For GACUCAUAUGGACCAGUUATT against ZNF460, the median seed-adjusted z-score is -0.302.

As to CCUUUGCCCUGUUCAAGGATT against CYP17A1, the median seed-adjusted z-score is -1.39 (active).

As to GAAAGACGAGCUUUACCUATT against GSK3A, the median seed-adjusted z-score is 0.248.

In the case of AAAAAUCGCUGGACAUGUATT against DNASE2B, the median seed-adjusted z-score was 0.86.

On to AGGAAGAAUUUAAUCCUGATT against CYP26A1, for which the median seed-adjusted z-score was 0.0569.

Turning to GCUCCACAGCAUAUGCUCATT against NFIL3, the median seed-adjusted z-score was 0.4.

Consider GAAUAUCGGCAGAGAGAUATT against RNF12, for which the median seed-adjusted z-score is 0.29.

GGAAAUAGGUCUAGUACUATT against PRPF4B: the median seed-adjusted z-score is -2.29 (active).

Turning to GCGUCGUGGUCAUGAACAATT against PIP5K1C, the median seed-adjusted z-score was -0.13.

For GCAUAACUGUAACAGAGAATT against RPP30, the median seed-adjusted z-score was -0.656.

With CAACGACAGCAGUCCCAUUTT against EGR1, the median seed-adjusted z-score is 0.0836.

Take GGAGGUCUAUAUUAUAAGATT against CFHR4: the median seed-adjusted z-score is -0.0972.

Turning to GCUCAUAAAUGAGAAGCUATT against PCDHB16, the median seed-adjusted z-score was -0.523.

CGAUAUAAGCUCCGAGAGATT against POLR2E: the median seed-adjusted z-score was -1.25 (active).

CGUGUCAAAUAUUGGAUUATT against KLB: the median seed-adjusted z-score is 0.221.

In the case of GGGACAGGCUGCAAAGAAATT against AARS2, the median seed-adjusted z-score is -0.52.

Take GAGCAUUAUGUUACACCAATT against TTC6: the median seed-adjusted z-score was 0.234.

For GGAAGACAGAGAAUCGAAATT against SEMA5A, the median seed-adjusted z-score was -0.443.

In the case of CAUUUUCAGUCUUUAGAAATT against RNF34, the median seed-adjusted z-score is -0.0857.

In the case of CCCAAUCCCUAUUUGAGAATT against ADRA1D, the median seed-adjusted z-score was -0.18.

In the case of GGCUGUCUGCUGUACGAGATT against NEK6, the median seed-adjusted z-score is -0.674.

As for GGAAUUGGUUUCAGUCAAATT against RCOR1, the median seed-adjusted z-score was -1.13 (active).

GAGCCGUACUAUGACCUGATT against SSTR2: the median seed-adjusted z-score is -0.162.

As for GCAGGACCCAUUACGGCUATT against DPEP1, the median seed-adjusted z-score is -0.886.

Take CAGUUGCAUUGGUUCCCAUTT against EZH1: the median seed-adjusted z-score was 0.268.

In the case of UGGAGUAAAUGAUAAGAUATT against TRIM45, the median seed-adjusted z-score was -0.0974.

Turning to CUUUAAGACUCAUAACGAATT against GTF2E2, the median seed-adjusted z-score was -1.32 (active).

As for CGGGUGCACUACUACAUCUTT against GBGT1, the median seed-adjusted z-score was 0.48.

In the case of GCCUCUUUCUGUCAGCAUUTT against SPAG4, the median seed-adjusted z-score is -0.219.

As for GACUUUGCAUUUCCUAGUATT against HSPA1A, the median seed-adjusted z-score was -0.833.

With AGGUGAAUAUUGACCACUUTT against RGS5, the median seed-adjusted z-score is 0.

In the case of CCAAGGUUUUGGAUAGCAATT against RHBDL2, the median seed-adjusted z-score is 0.0701.

Consider AGAUCUCCAUGGUCAGGAUTT against ACCN4, for which the median seed-adjusted z-score is -0.512.

As for CGCCUUGAAUGGGAGCAAATT against C2, the median seed-adjusted z-score was -0.0549.

Regarding GAAUAUUCCUAUAGUGAUATT against MYOZ2, the median seed-adjusted z-score is 0.315.

Turning to GGGAGAUUCUCCAACUAAATT against SR140, the median seed-adjusted z-score was 1.16 (active).

Take GCAAGACAACCAUUCUGUATT against ARF4: the median seed-adjusted z-score is 0.346.

For CCAUAUGAGUCCUAUGAGATT against SMURF1, the median seed-adjusted z-score is -1.4 (active).

Turning to GCCUCCACGGAAGAUGUAATT against ZNF746, the median seed-adjusted z-score was 0.1.

GCAUCUGCGAUGUGAGGAATT against RYBP: the median seed-adjusted z-score was 0.831.

For GAGUGUAUGUGAUCAUCGATT against PRKCE, the median seed-adjusted z-score was 0.568.

As for GCAGCAUGAGAAUGUCAAATT against GPD1, the median seed-adjusted z-score is 0.558.

CUACCAGGCUUAAUAGGAATT against GFM2: the median seed-adjusted z-score was 0.26.

On to GGUGGUGAAUGAAGGUUCATT against HINT1, for which the median seed-adjusted z-score is 0.873.
